This assay deals with Glucose transporter (Leishmania mexicana) (UniProt O61059). The assay can be described thus: ST_JUDE_LEISH: Cytotoxicity at 2uM final concentration against transgenic Leishmania Mexicana promastigotes LmGT2 that are glucose transport deficient and complemented with the L. Mexicana glucose transporter 2. Activity is measured by DNA content using SYBR green in vitro. Format: functional.
The term inhibition denotes the drop in the measured response relative to a control, in per cent. On to `COc1ccc2ncc(C#N)c(CCN3CCC(NCc4ccc5c(c4)NC(=O)CO5)CC3)c2c1`, for which the inhibition worked out at 8.73%. For the compound `Cc1nc2c(c(C)nn2C(C)(C)C)c(C)c1CCC(=O)Nc1ccc(CN2CCCC2)cc1`, the inhibition was 5.29%. Next, `CCc1c(CCNCCCCCCNC(C)(C)Cc2ccc3c(c2CC)OCO3)ccc(OC)c1OC`: 6.49%; `O=C(c1ccc(-c2ccc(-c3nc4cc(C(F)(F)F)ccc4[nH]3)s2)cc1)N1CCCCC1CN1CCC(O)C1` (centres undefined): 2.98%; `O=C(Cc1cccs1)NC(CCCN1CCC(Oc2cccc(Cl)c2)CC1)c1ccc(Cl)c(Cl)c1` (centres undefined): -1.89%.

In the case of `O=C(C=Cc1ccc(Cl)c(Cl)c1)NCCCCCN1CCC(c2n[nH]c3ccccc23)CC1`, the inhibition amounted to 1.44%. The figure for `COc1c(C2CCN(CCCCNC(=O)c3ccc(-c4ccc(Cl)cc4)cc3)CC2)ccc2c1C(C)(C)CCC2(C)C` is -2.13%; for `Cc1nc(C(C)Nc2nncc(-c3ccc(Cl)cc3)n2)cs1` (centres undefined) it is 1.17%; for `Cc1cc(N[C@@H](CC(C)C)C(=O)NCc2cccs2)nc(NCCc2ccc(F)cc2)n1` it is 0.13%.

On to `CC(Cc1ccc(CN2CCN(Cc3ccccc3)CC2)cc1)NCC(O)c1cccc(C(F)(F)F)c1` (centres undefined), for which the inhibition was found to be 5.25%. Consider `CCOC(=O)c1ccc(Nc2cc(Nc3ccc(C(=O)OCC)cc3)nc(C)n2)cc1`, for which the inhibition amounted to 3.24%. On to `Cc1cccc(CN2CCCN(Cc3ccc(C(=O)Nc4ccc(C(C)(C)C)cc4)cc3)CC2)c1`, for which the inhibition was -0.38%. On to `CCCCNC(=N)Nc1ccc(OCCCOc2ccc(NC(=N)NCCCC)cc2)cc1`, for which the inhibition was 0.01%. As to `[O-][S+]1c2ccccc2Sc2ccccc21`, the inhibition is 1.95%. Next, `CC(=O)Nc1nc(C(=O)Nc2cccc(-c3ccc(-c4nc5cccc(C)c5[nH]4)cc3)c2)cs1`: 6.75%; `CS(=O)(=O)NCCCNCc1cccc(-c2cccc(-c3nc4cc(C(F)(F)F)ccc4[nH]3)c2)c1`: -1.5%. The figure for `CCOc1ccc(C(=O)Nc2cc(Br)c3c(c2)CNCC3)cc1Cl` is -0.05%.

For `COc1ccc(C=Cc2cc(=N)c3ccccc3[nH]2)cc1`, the inhibition was 0.89%. `CCc1nc(N)nc(N)c1-c1ccc(F)cc1`: the inhibition is 5.14%.

Take `O=c1cc(NCCCNC(c2ccccc2)c2ccc(Cl)c(Cl)c2)[nH]c2ccccc12` (centres undefined): the inhibition was -1.3%. Regarding `COCC(=O)Nc1nc2ccccc2[nH]1`, the inhibition is 2.36%. `O=C(COc1ccccc1Cc1ccccc1)Nc1cc(Cl)ccc1-n1cncn1`: the inhibition stood at 3.15%. Regarding `CCOc1cc(NCCSCc2nc[nH]c2C)nc2ccccc12`, the inhibition is -3.84%. Next, `CCOc1ccc2c(=NN=Cc3ccccc3F)cc(C)[nH]c2c1`: -0.43%.

For the origin of these results see ChEMBL document CHEMBL3433997, “St. Jude Leishmania screening dataset” (2016).
